Laboratory results published in the supplement of paper PMC7261846.
± gives the uncertainty stated by the source.

Test system: Candida albicans SNY425 biofilm
Test: biofilm OD600 with compound plus antifungal (OD600 (absorbance)); higher = more biofilm remaining
[1] = assay detail: disruption of 24-h mature biofilm (compound + antifungal for a second 24 h)
[2] = assay detail: sustained inhibition (compound + antifungal during 90-min adherence and 24-h growth)

SMILES | biofilm OD600 [1] | biofilm OD600 [2]
CN1C(=O)[C@]23CC4=CC=C[C@H](O)[C@H]4N2C(=O)[C@@]1(CO)SS3 [Gliotoxin] + CC[C@H](C)C[C@H](C)CCCCCCCCC(=O)N[C@H]1C[C@@H](O)[C@@H](NCCN)NC(=O)[C@@H]2[C@@H](O)CCN2C(=O)[C@H]([C@H](O)CCN)NC(=O)[C@H]([C@H](O)[C@@H](O)c2ccc(O)cc2)NC(=O)[C@@H]2C[C@@H](O)CN2C(=O)[C@H]([C@@H](C)O)NC1=O [caspofungin] (first compound 1 µM) | 0.217 ± 0.0081 | 0.0858 ± 0.0052
CN1C(=O)[C@]23CC4=CC=C[C@H](O)[C@H]4N2C(=O)[C@@]1(CO)SS3 [Gliotoxin] + OC(Cn1cncn1)(Cn1cncn1)c1ccc(F)cc1F [fluconazole] (first compound 1 µM) | 0.211 ± 0.0079 | 0.0782 ± 0.0052
NCCc1ccc(S(=O)(=O)F)cc1 + CC[C@H](C)C[C@H](C)CCCCCCCCC(=O)N[C@H]1C[C@@H](O)[C@@H](NCCN)NC(=O)[C@@H]2[C@@H](O)CCN2C(=O)[C@H]([C@H](O)CCN)NC(=O)[C@H]([C@H](O)[C@@H](O)c2ccc(O)cc2)NC(=O)[C@@H]2C[C@@H](O)CN2C(=O)[C@H]([C@@H](C)O)NC1=O [caspofungin] (first compound 4 µM) | 0.29 ± 0.0053 | 0.172 ± 0.0053
NCCc1ccc(S(=O)(=O)F)cc1 + C[C@@H]1[C@H](O)[C@@H](C)/C=C/C=C/C=C/C=C/C=C/C=C/C=C/[C@H](O[C@@H]2O[C@H](C)[C@@H](O)[C@H](N)[C@@H]2O)C[C@@H]2O[C@](O)(C[C@@H](O)C[C@@H](O)[C@H](O)CC[C@@H](O)C[C@@H](O)CC(=O)O[C@H]1C)C[C@H](O)[C@H]2C(=O)O [amphotericin B] (first compound 4 µM) | 0.303 ± 0.0047 | 0.184 ± 0.011
CN1C(=O)[C@]23CC4=CC=C[C@H](O)[C@H]4N2C(=O)[C@@]1(CO)SS3 [Gliotoxin] + C[C@@H]1[C@H](O)[C@@H](C)/C=C/C=C/C=C/C=C/C=C/C=C/C=C/[C@H](O[C@@H]2O[C@H](C)[C@@H](O)[C@H](N)[C@@H]2O)C[C@@H]2O[C@](O)(C[C@@H](O)C[C@@H](O)[C@H](O)CC[C@@H](O)C[C@@H](O)CC(=O)O[C@H]1C)C[C@H](O)[C@H]2C(=O)O [amphotericin B] (first compound 1 µM) | 0.226 ± 0.0062 | 0.0908 ± 0.0077
NCCc1ccc(S(=O)(=O)F)cc1 + OC(Cn1cncn1)(Cn1cncn1)c1ccc(F)cc1F [fluconazole] (first compound 4 µM) | 0.278 ± 0.0089 | 0.109 ± 0.0077
